Reference: the supplement of paper PMC3334620
Whole data set: some 33,000 sequences, median “E-score (-0.5 to 0.5)” near -0.032, cut for the highest 2% near 0.36. For the sample, the highest values were picked, then their nearest neighbours and some sequences at random.

biological target: T1, Sko1 (UniProt Q02100); assay: PBM E-score (8-mer binding enrichment) (E-score (-0.5 to 0.5)); higher = stronger / more preferred TF binding; settings: protein concentration: 200 nM; construct: GST-full length
T1 sequence: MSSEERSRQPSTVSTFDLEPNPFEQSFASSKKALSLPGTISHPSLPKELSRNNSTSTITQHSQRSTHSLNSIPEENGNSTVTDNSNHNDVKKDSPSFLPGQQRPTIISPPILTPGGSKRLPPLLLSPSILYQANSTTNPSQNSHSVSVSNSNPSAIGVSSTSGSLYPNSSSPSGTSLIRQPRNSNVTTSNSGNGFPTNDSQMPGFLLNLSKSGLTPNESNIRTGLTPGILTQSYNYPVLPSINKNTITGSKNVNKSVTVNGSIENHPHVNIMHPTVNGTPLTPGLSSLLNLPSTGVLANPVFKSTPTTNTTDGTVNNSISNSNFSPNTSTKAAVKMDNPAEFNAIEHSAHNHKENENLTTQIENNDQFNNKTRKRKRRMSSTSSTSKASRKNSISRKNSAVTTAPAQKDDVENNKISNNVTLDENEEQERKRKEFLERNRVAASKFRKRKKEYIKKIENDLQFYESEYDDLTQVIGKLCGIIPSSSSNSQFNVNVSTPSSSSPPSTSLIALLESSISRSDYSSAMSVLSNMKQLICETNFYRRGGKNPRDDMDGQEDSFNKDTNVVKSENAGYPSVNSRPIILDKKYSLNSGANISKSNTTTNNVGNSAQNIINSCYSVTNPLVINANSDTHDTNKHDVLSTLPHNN
Procedure: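 Universal 'all 10-mer' protein binding microarrays (Agilent AMADID 015681) probed with GST-tagged S. cerevisiae TFs (full-length or DBD) made by in vitro transcription/translation (PURExpress), about 100-200 nM. Bound TF was detected with fluorescent anti-GST. Each ungapped 8-mer (which stands for itself and its reverse complement) is scored by the PBM enrichment score (E-score), a modified Wilcoxon-Mann-Whitney statistic from -0.5 to +0.5, computed with the Universal PBM Analysis Suite. Scale: above 0.35 generally sequence-specific binding.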

Row | Sequence | PBM E-score
1 | CTGACGCC | 0.159
2 | ATGATTCC | 0.169
3 | AAGTGACG | 0.445
4 | ATATGCGC | 0.0277
5 | ATCACGGA | 0.126
6 | CCGTATCC | -0.133
7 | AATGAGGT | 0.324
8 | CGTCACGA | 0.443
9 | AGTATGTA | 0.0841
10 | CGTATGAA | 0.361
11 | AGGCAAGC | -0.126
12 | AAGATGAC | 0.337
13 | CATTAGCC | -0.188
14 | AGTCAGAG | -0.142
15 | CAATGATA | 0.254
16 | GCGTACAC | 0.213
17 | TAGCTACA | 0.13
18 | AGGTAGAT | -0.0309
19 | AAAACGCC | 0.0157
20 | CGAAAAGA | 0.163
21 | ACGACGCG | 0.148
22 | ACCACGCC | -0.125
23 | AGGACGCC | -0.21
24 | GAGACCGC | -0.32
25 | CTAACTTA | 0.00938

Row | Sequence | PBM E-score
26 | CATAAGAC | 0.1
27 | GTCTATGA | 0.238
28 | GGGTTGCA | -0.00077
29 | TCCGTAGA | -0.15
30 | CACTTACC | 0.109
31 | GCGTACAA | 0.146
32 | CACATCAC | 0.154
33 | CACCTGGC | -0.0659
34 | GTGGCGTA | 0.325
35 | ATTCGACA | -0.09
36 | TCGTAACA | 0.275
37 | ATAACGTA | 0.461
38 | GAACGTCC | 0.117
39 | AACGTATA | 0.406
40 | CCGACCAC | -0.182
41 | GGACGACA | 0.0412
42 | AACGTCGA | 0.281
43 | GGAGGCCC | -0.241
44 | CGATGGAA | 0.106
45 | AGTTGCCC | -0.107
46 | ATCATGAA | 0.126
47 | ACCAAGGC | -0.197
48 | GGACCATA | -0.148
49 | ACGTATGC | 0.458
50 | ACCGTCAA | 0.00527

Row | Sequence | PBM E-score
51 | CTGTTAGA | -0.0627
52 | TACGTGAA | 0.425
53 | CACTGACG | 0.424
54 | AGGGTTGG | 0.0955
55 | ACGTCACG | 0.486
56 | ATCACTGG | 0.0306
57 | AGCGTAAG | 0.0565
58 | GACCTGGC | -0.297
59 | GCCGTAGC | -0.328
60 | ATAAGGAG | -0.159
61 | CCGTCAGG | -0.0861
62 | GACACGTC | 0.382
63 | CATTTACG | 0.369
64 | TAATTCTA | 0.227
65 | CAGCAGGC | -0.22
66 | AGTGAGGC | 0.0161
67 | ATCGTAAA | 0.32
68 | ACGTAGTA | 0.446
69 | CACGCGTA | 0.311
70 | ACCAACTG | -0.0438
71 | CCGTAATC | 0.111
72 | CTTGAATC | -0.0656
73 | CCAGCGTC | -0.229
74 | CACACTAC | 0.0507
75 | AAGTAGGG | -0.0549

Row | Sequence | PBM E-score
76 | CCTGCGAA | -0.0899
77 | GCAACGCA | 0.0485
78 | ACGTACGC | 0.453
79 | CCTACGAA | 0.0841
80 | CAATGACA | 0.229
81 | CCTCGGCG | -0.0614
82 | AGAGCAGC | -0.173
83 | ACCAATGG | -0.28
84 | ACATACGC | 0.28
85 | AAGACCTG | -0.147
86 | ACGTCGAG | 0.254
87 | CGCTGAGA | -0.0923
88 | ACCCCATG | -0.0741
89 | CGCGAATA | 0.0754
90 | CCTCAGAG | -0.374
91 | CGGGATAA | 0.0877
92 | ATATTACG | 0.465
93 | CGATGACG | 0.482
94 | ATTACGAG | 0.36
95 | ACGATTTA | 0.328
96 | ACGTGACA | 0.394
97 | CAGTCATA | 0.0103
98 | CGCGTGAC | 0.267
99 | AATAAGCT | 0.0887
100 | ACCGACGT | 0.376

Row | Sequence | PBM E-score
101 | GATGACCA | 0.0721
102 | ACGTGAGG | 0.276
103 | ACGACGTC | 0.367
104 | ATGACGAG | 0.462
105 | GGACGAAA | -0.0622
106 | CTGACGGC | -0.167
107 | ATTGCGTC | 0.414
108 | CTACATCC | -0.0667
109 | AGGCACAA | -0.0774
110 | ACGTGTTG | 0.426
111 | TTACGGAA | 0.246
112 | CCGGTCAA | -0.12
113 | GCCGTACA | -0.148
114 | ACGTAGAT | 0.452
115 | AAAACCAG | -0.0997
116 | ATCGGCCC | -0.133
117 | GCCACGGA | -0.215
118 | AGATTTCG | 0.114
119 | GGTAAAAA | 0.0275
120 | AATCTCAC | -0.0325
121 | AATGACAC | 0.258
122 | CAGCCCTC | -0.334
123 | AGACGTGA | 0.312
124 | CCGTACGC | 0.0653
125 | ATAAGAGA | 0.0988

Row | Sequence | PBM E-score
126 | CTTTGGGC | -0.121
127 | CCGTCAAG | -0.0482
128 | ATGTCATC | 0.389
129 | CCGTTTTC | 0.0601
130 | TCGTCACA | 0.379
131 | AAGTATTG | 0.15
132 | GATTCGTA | 0.251
133 | ACGTATTA | 0.468
134 | CCACGTAC | 0.374
135 | AGAGTAGC | -0.00834
136 | AACGTAAT | 0.48
137 | ACTACGGA | -0.036
138 | ATAGCACG | -0.0293
139 | GCCTCAAC | -0.175
140 | ACGTAGCT | 0.444
141 | AACGTCCA | 0.245
142 | CCGTAAAG | 0.0256
143 | CGACGTTC | -0.0745
144 | CACGTCGA | 0.278
145 | AACTGACT | -0.0679
146 | ATCTTCGC | 0.1
147 | ACCCATAA | -0.118
148 | AGACATAA | 0.0234
149 | CACGTACA | 0.389
150 | ACGTGCAA | 0.35

Row | Sequence | PBM E-score
151 | ATTTACGC | 0.281
152 | CGAAGAAG | 0.0371
153 | CACTATCG | -0.0728
154 | CCTAATCC | -0.11
155 | ATACGTGA | 0.426
156 | CACGCATA | 0.0358
157 | GCGTAAGC | 0.294
158 | GTATGTCA | 0.398
159 | CCGATTAC | 0.0359
160 | AACGTATC | 0.353
161 | GGCGTAAC | 0.0903
162 | ACTACGCA | 0.367
163 | TACACGGA | 0.142
164 | CTTCAATA | 0.197
165 | ACTGCGTG | 0.131
166 | CCGACGTC | 0.309
167 | TAATGAAA | 0.24
168 | GTACCCCA | -0.19
169 | AATGATGT | 0.427
170 | ATGACGAA | 0.488
171 | GTCTGCAC | -0.118
172 | CAGCACCG | -0.198
173 | CGCGTCAG | 0.222
